# High-throughput results as filed in PubChem BioAssay.
# Most compounds without a hit are left out; they make up all but 4.1% or so of the library.
# F508del corr: CFTR F508del correction in bronchial cells; activity (quench increase), % at 7.58 µM; hit rate 0.36% among 350,000; AID 720511; CFBE cells, YFP halide quenching; stimulated with forskolin plus potentiator P3; % fluorescence drop versus neutral controls;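 active = mean added fluorescence quench of at least 8% versus neutral control, with both replicates also reaching 8%; inconclusive = only one of the mean or replicate conditions met; inactive = mean below 8% and not both replicates reaching 8%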;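 note: cells transiently co-express mutant CFTR-F508del with the halide-sensitive YFP; corrector assay measuring rescue of mutant channel to the surface after 24 h compound exposure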
# HIV Env fusion: blocks HIV Env-driven cell-cell fusion; HeLa-JRFL Env/CEM21 cell fusion, luciferase; inhibition, % at 12.3 µM; hit rate 1.1% among 360,000;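 active = mean replicate inhibition score of at least 50 and every replicate individually at or above 50; inconclusive = only one of the two criteria met; inactive = mean below 50 and not all replicates reaching 50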;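 note: 0% = plate neutral controls and 100% = maraviroc near 300 nM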
# NSD2 inh: blocks human histone methyltransferase NSD2. O96028. hit rate 0.54% among 310,000. NSD2 peptide methylation, AlphaScreen, 120 min. inhibition, % at 12.5 µM; in the data active = inhibition above about 50%
# Target sequence (O96028 whole entry, looked up): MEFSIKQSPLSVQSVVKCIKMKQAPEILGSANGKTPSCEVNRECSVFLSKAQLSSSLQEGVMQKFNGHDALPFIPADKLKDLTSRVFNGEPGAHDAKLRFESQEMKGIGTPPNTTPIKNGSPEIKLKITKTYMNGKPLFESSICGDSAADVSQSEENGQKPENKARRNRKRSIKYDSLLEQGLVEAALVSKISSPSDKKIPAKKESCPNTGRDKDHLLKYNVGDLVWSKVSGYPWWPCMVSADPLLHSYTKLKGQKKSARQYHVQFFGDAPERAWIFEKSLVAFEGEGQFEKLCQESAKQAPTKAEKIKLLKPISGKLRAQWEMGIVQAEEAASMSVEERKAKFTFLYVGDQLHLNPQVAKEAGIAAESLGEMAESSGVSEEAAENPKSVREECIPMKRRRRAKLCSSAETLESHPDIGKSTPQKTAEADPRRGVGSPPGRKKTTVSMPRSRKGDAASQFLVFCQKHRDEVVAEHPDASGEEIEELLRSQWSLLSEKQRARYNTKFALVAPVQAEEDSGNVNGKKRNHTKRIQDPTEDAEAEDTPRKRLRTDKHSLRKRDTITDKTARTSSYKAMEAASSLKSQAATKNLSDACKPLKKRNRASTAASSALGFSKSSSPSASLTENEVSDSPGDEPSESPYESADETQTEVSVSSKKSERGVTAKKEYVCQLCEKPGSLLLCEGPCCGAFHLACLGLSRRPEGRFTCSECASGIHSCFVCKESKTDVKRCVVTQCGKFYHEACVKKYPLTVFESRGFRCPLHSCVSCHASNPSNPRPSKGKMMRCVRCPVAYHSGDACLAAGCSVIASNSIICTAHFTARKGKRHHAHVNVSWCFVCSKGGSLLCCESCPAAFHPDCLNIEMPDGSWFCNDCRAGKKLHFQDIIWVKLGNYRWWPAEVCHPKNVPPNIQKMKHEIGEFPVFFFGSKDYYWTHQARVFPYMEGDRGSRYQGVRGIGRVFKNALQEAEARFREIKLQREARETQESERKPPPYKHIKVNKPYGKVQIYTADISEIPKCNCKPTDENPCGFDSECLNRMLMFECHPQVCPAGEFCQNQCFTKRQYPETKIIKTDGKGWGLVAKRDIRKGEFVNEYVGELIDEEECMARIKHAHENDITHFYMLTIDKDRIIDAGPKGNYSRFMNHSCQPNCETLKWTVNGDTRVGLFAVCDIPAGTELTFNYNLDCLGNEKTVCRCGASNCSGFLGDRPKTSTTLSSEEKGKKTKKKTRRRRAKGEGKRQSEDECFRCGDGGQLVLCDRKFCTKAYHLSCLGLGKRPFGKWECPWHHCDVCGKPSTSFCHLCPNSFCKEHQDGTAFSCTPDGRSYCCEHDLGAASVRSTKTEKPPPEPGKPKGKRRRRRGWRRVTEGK
# CASP6 VEID inh: inhibitors of human caspase-6; P55212; purified caspase-6, Z-VEID-R110 cleavage fluorescence; inhibition, % at 12.5 µM; hit rate 0.53% among 350,000;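 active = mean inhibition across replicates at least about 35%, with every replicate also reaching that limit, limit read from the data; inconclusive = only one of the two criteria met; inactive = neither criterion met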;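 note: 0% = median of neutral control wells and 100% = no fluorescence left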
# ALR inh: blocks human ALR sulfhydryl oxidase activity. P55789. purified ALR, DTT oxidation, H2O2 HRP-luminol luminescence. inhibition, % (no concentration beside the values). hit rate 3.8% among 290,000. AID 485317;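 active = mean replicate inhibition above about 79%, with every replicate also reaching it, limit read from the data; inconclusive = only one of the two criteria met; inactive = mean below limit and not every replicate reaching it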
# PglD inh: PglD (C. jejuni) enzyme inhibition; purified PglD enzyme, DTNB colorimetric CoA detection; inhibition, % at 12.5 µM; hit rate 0.098% among 360,000; in the data active = inhibition above about 16%, passing the limit was not always enough; inconclusive = no clear call, values can overlap the other calls
# The depositor's hits bear a star; ? = inconclusive; . = no result given; [ ] = remark or other dose.
SMILES,F508del corr,HIV Env fusion,NSD2 inh,CASP6 VEID inh,ALR inh,PglD inh
CCC(C)(C)n1nnnc1CN1CCN(c2ccc(OC)cc2)CC1,-1.9,-5.4,0.8,4.2,93.5*,.
COc1ccc(N2CCN(CC(O)COc3ccc(F)cc3)CC2)cc1 (stereo not given),1.0,-16.1,2.3,2.7,98.7*,3.3
O=C(NC1CCCN(Cc2ccc(Cl)cc2)C1)c1ccccc1-c1ncc[nH]1 (stereo not given),-2.0,6.5,8.9,1.4,.,-3.1
COc1cc2[nH]c(=S)n(CC3CCCO3)c(=O)c2cc1OC (stereo not given),0.4,.,3.1,3.4,48.7,2.2
O=C1c2ccccc2C(=O)C1c1ccc(Br)cc1,-0.3,-0.9,24.0,2.7,1.8,-1.0
Fc1cccc(Cl)c1-c1nnc2ccc3ccccc3n12,1.0,7.8,3.1,5.8,98.3*,.
Cc1cc(N2CCN(c3ccccc3)CC2)n2ncnc2n1,0.6,-17.3,-0.6,1.3,97.6*,.
O=C(Nc1ccccc1)N1CC(=O)N2[C@H](CO)[C@H](c3ccc(C#CC4CCCCC4)cc3)[C@@H]2C1,-2.4,.,.,2.9,.,.
Cc1nc(C)c(-c2csc(Nc3cccnc3)n2)s1,0.9,.,7.8,3.7,89.4*,0.5
COc1ccccc1S(=O)(=O)N1CC[C@@H]2[C@H](CO)N(C)c3ccc(C#Cc4cccc(F)c4)cc3[C@@H]21,1.5,.,.,.,.,2.2
[O-][n+]1c(/C=C/c2ccccc2)ccc2ccccc21,-1.3,-106.0,0.7,0.7,7.9,-9.3
CCC(c1nnnn1Cc1ccco1)N(CCc1ccccc1)Cc1cc2cc(C)ccc2[nH]c1=O (stereo not given),.,.,-3.1,.,.,-7.3
COc1ccc(COCC23N=C4SCc5ccccc5CN4[C@H](c4ccccc4O2)[C@H]3COC(=O)c2ccccc2)cc1,1.8,69.3*[16.7 µM],.,-3.2,.,-1.6
N#Cc1ccc(-c2ccc(C3[C@H]4CNC[C@@H]3N4C(=O)NC3CCCCC3)cc2)cc1 (stereo not given in full),-1.7,.,.,.,.,.
O=[N+]([O-])c1ccccc1-c1cc(-c2cc(Cl)ccc2O)n[nH]1,.,-2.9,3.5,.,98.8*,2.9
CCc1nn(CC(=O)NCCCN2CCc3ccccc3C2)c(=O)c2cc3sccc3n12,0.1,8.0,.,-15.6,95.2*,6.5
O=C(C[C@@H]1C=C[C@@H](NC(=O)c2ccccc2)[C@@H](CO)O1)NCc1ccncn1,0.8,0.0[16.7 µM],.,1.7,.,-0.9
Cc1noc(C)c1S(=O)(=O)Nc1ccc2c(c1)C(=O)N([C@@H](C)CO)C[C@@H](C)[C@H](CN(C)Cc1ccc(Cl)c(Cl)c1)OCCCC[C@@H](C)O2,-2.0,-2.1[16.7 µM],.,77.5*,.,1.2
CCc1nc(SCC(=O)c2ccccc2)c2ccccc2n1,-0.1,18.5,20.5,6.4,98.8*,-3.7
C/C=C/c1ccc2c(c1)[C@@H]1[C@@H](CCN1S(=O)(=O)c1ccccc1C)[C@H](CO)N2,0.8,.,.,-0.3,.,.
COc1ccccc1C#Cc1ccc2c(c1)O[C@@H](CN(C)Cc1cccnc1)[C@H](C)CN([C@@H](C)CO)S2(=O)=O,9.5*,.,.,-2.8,.,-0.7
Cc1ccc2c(c1)c1c(n2CC(O)CNC(CO)(CO)CO)CCCC1 (stereo not given),0.4,34.5,.,-4.1,96.1*,-0.2
CCc1cccc(NC(=O)CCCCCC2NC(=O)NC2C)c1 (stereo not given),-1.3,1.9,.,-2.6,-2.9,.
C[C@@H]1CN([C@@H](C)CO)C(=O)Cc2cc(NC(=O)CCC(F)(F)F)ccc2O[C@H]1CN(C)S(=O)(=O)c1ccccc1,1.1,.,.,-2.0,.,0.0
Cc1cccc(Nc2nc(-c3cccs3)cs2)n1,.,.,0.6,.,94.2*,1.7
SMILES,F508del corr,HIV Env fusion,NSD2 inh,CASP6 VEID inh,ALR inh,PglD inh
Cc1ccc(NC2CCCN(C(=O)CCc3ccncc3)C2)cc1C (stereo not given),-1.5,3.1,0.5,-7.2,98.3*,-1.6
O=C(CSC1=NC2(CCCCC2)N=C1c1ccccc1)Nc1ccc2c(c1)OCCO2,-1.9,28.9,.,-0.6,98.2*,-2.0
N#Cc1c(NCc2ccccc2)ccnc1NCc1cccnc1,.,106.8*,2.3,.,-12.7,8.1
Cc1cc(NC(=O)c2ccccc2O)nc(C)n1,3.6,-2.6,-2.6,2.1,-0.7,.
CC(C)CC[n+]1ccccc1/C=C/c1ccc(N(C)C)cc1,-2.4,60.6*,5.0,-10.0,98.8*,-12.3
CCNC(=O)[C@H]1[C@H](CO)[C@H]2Cn3c(ccc(-c4cccc(F)c4)c3=O)[C@H]2N1Cc1cc(F)ccc1F,.,.,.,.,.,-1.6
CCCCNC(=O)c1ccc2c(=O)n(CCCOCC)c(=S)[nH]c2c1,.,-74.7,13.0,.,-3.6,2.0
C[C@@H]1CCCCO[C@@H](CN(C)Cc2ccc(Cl)c(Cl)c2)[C@H](C)CN([C@H](C)CO)C(=O)c2cc(NC(=O)NC3CCCCC3)ccc2O1,0.6,72.4*[16.7 µM],.,-3.9,.,-1.7
CC(C)(C)n1nnnc1C(c1cccc(C#N)c1)N1CCN2CCCC2C1 (stereo not given),.,-74.5,3.7,.,-5.7,-0.4
O=C(c1ccccc1-c1ncc[nH]1)N1CCCC(Nc2ccc(F)cc2)C1 (stereo not given),1.6,2.6,0.5,-0.9,98.5*,1.3
CCCN1[C@H](C(=O)N[C@@H](C)c2ccccc2)[C@@H](CO)[C@@H]2Cn3c(ccc(-c4ccccc4)c3=O)[C@@H]21,1.0,.,.,1.3,.,1.5
O=C(CSCc1nc2c(nnn2Cc2ccc(F)cc2)c(=O)[nH]1)Nc1cccc(C(F)(F)F)c1,-2.8,38.2,-2.7,1.9,96.5*,.
C[C@@H]1CN([C@@H](C)CO)S(=O)(=O)c2ccc(Br)cc2O[C@@H]1CN(C)C(=O)C1CCC1,-0.4,9.6[16.7 µM],.,.,.,.
Cc1cc(=O)[nH]c(SCc2cccc3ccccc23)n1,-2.8,-2.8,-0.3,0.1,98.4*,-3.0
Cc1cccc(N2CCN(C(=O)C3CCCCC3)CC2)c1C,.,.,-3.4,.,4.0,2.9
C=CCOc1ccc(/C=C2/C(=N)N3N=C(CC(=O)N4CCCC4)SC3=NC2=O)cc1OC,0.9,-6.7,3.6,-2.5,98.8*,2.0
CO[C@H]1CN(C)C(=O)c2cc(NS(=O)(=O)CC(F)(F)F)ccc2OC[C@@H](C)N(CC2CCCCC2)C[C@H]1C,1.3,14.6[16.7 µM],.,.,.,-0.8
CC(C)n1c(NCCc2ccccc2)nc2c1c(=O)n(C)c(=O)n2C,.,109.9*,2.9,2.2,-2.5,-5.7
C[C@H](CO)N1C[C@H](C)[C@H](CN(C)C(=O)Nc2ccc(F)cc2)Oc2cc(/C=C/c3ccccc3)ccc2S1(=O)=O,3.8,11.5[16.7 µM],.,0.5,.,0.1
COc1cc(/C=N/N=C2\CC3CCC2(C)C3(C)C)ccc1O (stereo not given),.,-37.6,-2.0,.,98.7*,3.4
O=C(N[C@H]1CC[C@H](CCNS(=O)(=O)Cc2ccccc2)O[C@H]1CO)c1cnccn1,0.9,-17.6[16.7 µM],.,.,.,14.9
CCS(=O)(=O)c1ccc(N=Nc2ccc(O)c3ncccc23)c(OC)c1,-4.2,66.4*,24.4,.,.,.
C[C@@H]1CN([C@H](C)CO)C(=O)c2cc(N(C)C)ccc2O[C@H]1CN(C)Cc1ccc(C(=O)Nc2ccccc2N)cc1,2.3,3.5[16.7 µM],.,1.5,.,1.7
O=C(O)c1cccc2c(/C=N/Nc3ccccn3)c[nH]c12,.,.,0.4,.,98.1*,.
COc1cc(/C=N/N2CCN(Cc3ccc(Cl)cc3)CC2)cc(Br)c1O,-3.8,5.1,10.7,0.8,90.8*,3.9
Nc1cc2c(cc1C(=O)c1ccccc1)OCCO2,.,-122.3,16.1,.,98.1*,-7.8
COc1ccc(C(=O)NC(=S)NNC(=O)c2ccco2)cc1,1.5,-7.2,-1.6,-1.1,99.7*,7.0
COc1ccc(S(=O)(=O)Cc2ccc(C(=O)NC(C)C)o2)cc1,2.3,15.0,.,-0.8,.,1.2
